Some test systems named below: SK-MEL-2 melanoma; EKVX NSCLC; SN12C renal; UO-31 renal; TK-10 renal; ACHN renal; CAKI-1 renal; A498 renal; CCRF-CEM leukemia; MOLT-4 leukemia; SR leukemia; RPMI-8226 leukemia; OVCAR-8 ovarian; OVCAR-5 ovarian; OVCAR-4 ovarian; SK-OV-3 ovarian; IGROV1 ovarian; OVCAR-3 ovarian; HS 578T breast; NCI/ADR-RES ovarian.
What all share (assay): NCI-60 one-dose screen, 48 h (100 = growth as untreated, 0 = no growth, -100 = all killed)
Conditions in all cases: 10 µM unless noted

About 83,000 compounds went through this panel and 20% of them were active in at least one assay; those are over-represented in the sample as a whole.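 Negative percent growth values reflect cell death: -40 means 40% of the cells present at the start died, and -100 means all died.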 Values without a mark were called inactive. Activity calls are given as the source filed them. The calls were made as follows: active = growth percent below 10; inactive = the rest.

Consider `CCn1c(Cc2ccccc2Nc2c(Cl)cccc2Cl)nnc1SCC(=O)NN1C(=O)/C(=C/c2cc(OC)c(O)c(OC)c2)SC1=S`, for which the growth is 30.7% in the test on SK-MEL-2 melanoma; 60.2% in the test with EKVX NSCLC; 54.8% in the test on SN12C renal; 59.6% in the test on UO-31 renal; 70% in the test with TK-10 renal; 58.9% in the test with ACHN renal. The growth in the test on CAKI-1 renal was 37%; in the test on A498 renal it was 20.6%; with CCRF-CEM leukemia, 19.1%; in the test with MOLT-4 leukemia, 23.1%; with SR leukemia it was 21.4%; with RPMI-8226 leukemia it was 47%. Also, the growth in the test with OVCAR-8 ovarian is 60%; in the test on OVCAR-5 ovarian, 55.5%; in the test with OVCAR-4 ovarian, 74%; in the test on SK-OV-3 ovarian, 23.2%; in the test on IGROV1 ovarian, 42.9%; with OVCAR-3 ovarian, 7.37% (active). The growth was 5.34% (active) in the test with HS 578T breast and 88.6% in the test on NCI/ADR-RES ovarian.

`c1csc(C2=NN3C(C2)c2ccccc2OC3c2ccncc2)c1` (stereo not given): the growth in the test on SK-MEL-2 melanoma was 96.3%; in the test with EKVX NSCLC, 78.2%; with SN12C renal, 89.9%; in the test with UO-31 renal, 64.5%; in the test with TK-10 renal, 111%; in the test on ACHN renal, 97.7%. Moreover, the growth in the test on CAKI-1 renal was 78.2%; in the test with A498 renal, 110%; in the test on CCRF-CEM leukemia, 95.8%; in the test on MOLT-4 leukemia it was 94.4%; with SR leukemia, 100%; with RPMI-8226 leukemia, 92.8%. For the same compound, the growth is 96.1% with OVCAR-8 ovarian; 108% in the test with OVCAR-5 ovarian; 90.9% with OVCAR-4 ovarian; 93.8% in the test on SK-OV-3 ovarian; 76.1% in the test with IGROV1 ovarian; 98.9% in the test with OVCAR-3 ovarian. Also, the values for the growth in the test on HS 578T breast and in the test with NCI/ADR-RES ovarian were 87.2% and 98.4%, respectively.

For `COc1cc(/C=C/c2cc(/C=C/c3ccc(O)c(OC)c3)n(-c3c(Cl)cccc3Cl)c(=O)n2)ccc1O`, the growth with SK-MEL-2 melanoma was 82.9%; in the test on EKVX NSCLC, 41.4%; in the test on SN12C renal it was 27.8%; with UO-31 renal, 25.2%; in the test on TK-10 renal it was 86%; with ACHN renal, 37.8%. Further, the growth with CAKI-1 renal is 63.2%; in the test on A498 renal, 78.5%; with CCRF-CEM leukemia it was 10.4%; with MOLT-4 leukemia, 9.71% (active); with SR leukemia, 4.12% (active); in the test on RPMI-8226 leukemia it was 0.562% (active). For the same compound, the growth with OVCAR-8 ovarian was 7.53% (active); in the test with OVCAR-5 ovarian, 57.6%; in the test on OVCAR-4 ovarian, 56.3%; in the test on SK-OV-3 ovarian, 47.7%; in the test with IGROV1 ovarian it was 33.5%; in the test on OVCAR-3 ovarian, 10.7%. The figures for the growth in the test with HS 578T breast and in the test on NCI/ADR-RES ovarian were 36.3% and 55.2%, respectively.

As for `COc1ccc2nc(NC(=O)CSc3nnc4n3S(=O)(=O)c3ccccc3N4c3ccccc3)sc2c1`, the growth was 87.9% with SK-MEL-2 melanoma; 94.4% with EKVX NSCLC; 107% with SN12C renal; -39.9% (active) in the test on UO-31 renal; 103% in the test on TK-10 renal; 92.8% in the test on ACHN renal. Also, the growth is -0.617% (active) in the test on CAKI-1 renal; 121% with A498 renal; -19.7% (active) in the test with CCRF-CEM leukemia; 6.47% (active) with MOLT-4 leukemia; 66.6% in the test with SR leukemia; 66.8% with RPMI-8226 leukemia. Further, the growth is 51.2% in the test on OVCAR-8 ovarian; 94.2% with OVCAR-5 ovarian; 91.8% in the test with OVCAR-4 ovarian; 100% with SK-OV-3 ovarian; 27.7% with IGROV1 ovarian; 104% in the test on OVCAR-3 ovarian. In addition, the growth is 89.6% with HS 578T breast and 93.5% in the test on NCI/ADR-RES ovarian.

`C=C1c2nc3ccccc3n2C=C(c2ccc(OC)cc2)N1Cc1ccccc1`: the growth in the test with SK-MEL-2 melanoma is 57.7%; in the test with EKVX NSCLC, 62.6%; with SN12C renal, 98.7%; in the test with UO-31 renal, 54.6%; in the test on TK-10 renal, 118%; in the test on ACHN renal, 96.2%. The growth in the test on CAKI-1 renal is 101%; with A498 renal, 69.7%; in the test with CCRF-CEM leukemia, 78.9%; in the test on MOLT-4 leukemia it was 71.5%; with SR leukemia, 47.3%; in the test with RPMI-8226 leukemia, 39.4%. The growth in the test with OVCAR-8 ovarian is 88.3%; with OVCAR-5 ovarian, 101%; in the test on OVCAR-4 ovarian it was 80.1%; with SK-OV-3 ovarian it was 107%; with IGROV1 ovarian it was 96.7%; in the test with OVCAR-3 ovarian, 85.4%. Besides, the growth is 116% in the test on HS 578T breast and 77.4% in the test with NCI/ADR-RES ovarian.

On to `COc1ccc(S(=O)(=O)N2CC3(COC3)C2)cc1NC(=O)c1[nH]c(C)c2c1CCCCC2=O`, for which the growth with SK-MEL-2 melanoma was 62.7%; with EKVX NSCLC it was 58.2%; with SN12C renal it was 54.9%; in the test with UO-31 renal, 40.4%; with TK-10 renal, 17.5%; in the test on ACHN renal, 60.4%. The growth with CAKI-1 renal is 20%; with A498 renal, 69.8%; with CCRF-CEM leukemia, 72.5%; in the test on MOLT-4 leukemia, 76.4%; with SR leukemia it was 51.3%; in the test on RPMI-8226 leukemia it was 25.8%. Further, the growth with OVCAR-8 ovarian was 54.2%; with OVCAR-5 ovarian it was 61.1%; in the test with OVCAR-4 ovarian it was 56.6%; in the test on SK-OV-3 ovarian, 39.8%; in the test with IGROV1 ovarian, 44%; in the test with OVCAR-3 ovarian, 54.4%. For the same compound, the values for the growth in the test with HS 578T breast and with NCI/ADR-RES ovarian were 26.7% and 91.1%, respectively.

As for `NC1=C(Cl)C(=O)c2ccc(S(N)(=O)=O)cc2C1=O`, the growth in the test on SK-MEL-2 melanoma is -73.6% (active); in the test with EKVX NSCLC, -77.6% (active); with SN12C renal it was -67.5% (active); in the test on UO-31 renal, -95.9% (active); with TK-10 renal it was -16.5% (active); in the test on ACHN renal, -95.6% (active). The growth in the test on CAKI-1 renal is -63.8% (active); with A498 renal, -99.5% (active); with CCRF-CEM leukemia it was 20.1%; with MOLT-4 leukemia, 11.8%; in the test with SR leukemia, 2.63% (active); with RPMI-8226 leukemia, -0.705% (active). Also, the growth in the test with OVCAR-8 ovarian is -53.9% (active); in the test with OVCAR-5 ovarian, -87.7% (active); in the test on OVCAR-4 ovarian it was -100% (active); with SK-OV-3 ovarian, -45.3% (active); with IGROV1 ovarian it was -85.5% (active); with OVCAR-3 ovarian, -95.5% (active). Further, the growth with HS 578T breast was -21% (active); in the test on NCI/ADR-RES ovarian, -30.7% (active).

(Values after PubChem BioAssay (NCI).)
